# Assay results: PubChem BioAssay AID1159580 (chemical genetic matrix, 2015)
# “And” between values parts separate entries of the source, which are not always exact repeats. Equal entries are not always repeated. Screen size: about 5,500 compounds; about 2,000 (36%) were called active. Another 18% or so got no clear call; they are omitted. The list shows a part of the results. Values without a mark were called inactive. Rule as the data show it: active = normalized growth mostly below about 0.91 (no sharp cut-off); inconclusive = no clear call, values can overlap the other calls; inactive = mostly above about 0.92.
# Test: chemical genetic growth profiling, strain panel (AID 1159580);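 also: tested at 20 µM; growth read once vehicle control cultures reached saturation at 30 °C; 1 = growth at the plate median or of vehicle wells; lower values mean less growth of the strain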
# Conditions: S. cerevisiae deletion strains, growth OD
smiles,measurement,setting,value
CC1(C)C2CC[C@]3(C)C(C(=O)C=C4[C@@H]5C[C@@](C)(C(=O)O)CC[C@]5(C)CC[C@]43C)[C@@]2(C)CC[C@@H]1O (stereo not given in full),normalized growth,"locus YAL013W, strain DEP1, hits give low values",1.02
same,normalized growth,"locus YAL021C, strain ccr4, hits give low values",1.02
same,normalized growth,"locus YAL026C, strain drs2, hits give low values",0.999
same,normalized growth,"locus YAL030W, strain snc1, hits give low values",1
same,normalized growth,"locus YBL061C, strain skt5, hits give low values",1.02
same,normalized growth,"locus YBR009C, strain hhf1, hits give low values",0.93
same,normalized growth,"locus YBR021W, strain FUR4, hits give low values",0.961
same,normalized growth,"locus YBR023C, strain chs3, hits give low values",1.02
same,normalized growth,"locus YBR171W, strain sec66, hits give low values",1
same,normalized growth,"locus YBR229C, strain ROT2, hits give low values",1.06
same,normalized growth,"locus YBR231C, strain swc5, hits give low values",1.08
same,normalized growth,"locus YBR279W, strain paf1, hits give low values",1.03
same,normalized growth,"locus YCL011C, strain gbp2, hits give low values",0.988
same,normalized growth,"locus YCL016C, strain dcc1, hits give low values",1.03
same,normalized growth,"locus YCL029C, strain bik1, hits give low values",0.956
same,normalized growth,"locus YCL069W, strain vba3, hits give low values",1
same,normalized growth,"locus YCR088W, strain abp1, hits give low values",1.02
same,normalized growth,"locus YDL005C, strain med2, hits give low values",1.01
same,normalized growth,"locus YDL035C, strain GPR1, hits give low values",0.873
same,normalized growth,"locus YDL040C, strain nat1, hits give low values",1.03
same,normalized growth,"locus YDL074C, strain BRE1, hits give low values",1.02
same,normalized growth,"locus YDL101C, strain DUN1, hits give low values",1.02
same,normalized growth,"locus YDL185W, strain tfp1, hits give low values",1.04
same,normalized growth,"locus YDL192W, strain arf1, hits give low values",0.996
same,normalized growth,"locus YDR001C, strain nth1, hits give low values",1.01
same,normalized growth,"locus YDR069C, strain doa4, hits give low values",1
same,normalized growth,"locus YDR101C, strain arx1, hits give low values",0.98
same,normalized growth,"locus YDR137W, strain rgp1, hits give low values",0.879
same,normalized growth,"locus YDR159W, strain sac3, hits give low values",0.908
same,normalized growth,"locus YDR162C, strain NBP2, hits give low values",0.986
same,normalized growth,"locus YDR195W, strain ref2",1.07
same,normalized growth,"locus YDR297W, strain sur2, hits give low values",0.978
same,normalized growth,"locus YDR318W, strain mcm21, hits give low values",0.997
same,normalized growth,"locus YDR334W, strain swr1, hits give low values",0.964
same,normalized growth,"locus YDR335W, strain msn5, hits give low values",1.01
same,normalized growth,"locus YDR388W, hits give low values",1.01
same,normalized growth,"locus YDR392W, strain spt3, hits give low values",1.02
same,normalized growth,"locus YDR502C, strain sam2, hits give low values",0.968
same,normalized growth,"locus YEL003W, strain gim4, hits give low values",0.932
same,normalized growth,"locus YEL037C, strain rad23, hits give low values",1
same,normalized growth,"locus YEL061C, strain CIN8 (second series), hits give low values",1.01
same,normalized growth,"locus YER015W, strain faa2, hits give low values",1.02
same,normalized growth,"locus YER016W, strain bim1, hits give low values",1.01
same,normalized growth,"locus YER110C, hits give low values",1.04
same,normalized growth,"locus YER111C, strain swi4, hits give low values",1.03
same,normalized growth,"locus YER155C, strain BEM2 (second series), hits give low values",1.13
same,normalized growth,"locus YER155C, strain BEM2, hits give low values",1.06
same,normalized growth,"locus YER167W, strain BCK2, hits give low values",1.07
same,normalized growth,"locus YFR010W, strain ubp6, hits give low values",0.943
same,normalized growth,"locus YGL078C, strain dbp3, hits give low values",0.907 (active)
same,normalized growth,"locus YGL086W, strain mad1, hits give low values",1.01
same,normalized growth,"locus YGL167C, strain pmr1, hits give low values",0.996
same,normalized growth,"locus YGL173C, strain kem1, hits give low values",0.876 (active)
same,normalized growth,"locus YGL227W, strain vid30, hits give low values",1.02
same,normalized growth,"locus YGL240W, strain doc1, hits give low values",0.986
same,normalized growth,"locus YGL248W, strain PDE1, hits give low values",0.985
same,normalized growth,"locus YGL253W, strain hxk2, hits give low values",1.02
same,normalized growth,"locus YGR078C, strain PAC10, hits give low values",1.02
same,normalized growth,"locus YGR135W, strain pre9, hits give low values",0.981
same,normalized growth,"locus YGR252W, strain gcn5, hits give low values",0.833
same,normalized growth,"locus YHR013C, strain ard1, hits give low values",1.1
same,normalized growth,"locus YHR027C, strain rpn1, hits give low values",0.956
same,normalized growth,"locus YHR030C, strain SLT2, hits give low values",1.07 and 0.991
same,normalized growth,"locus YHR079C, strain IRE1 (second series), hits give low values",1.02
same,normalized growth,"locus YHR079C, strain IRE1, hits give low values",0.973
same,normalized growth,"locus YHR094C, strain hxt1, hits give low values",1.03
same,normalized growth,"locus YHR129C, strain ARP1, hits give low values",1.07
same,normalized growth,"locus YHR142W, strain chs7, hits give low values",1.01
same,normalized growth,"locus YHR200W, strain rpn10, hits give low values",1.03
same,normalized growth,"locus YIL066C, strain RNR3, hits give low values",1.03
same,normalized growth,"locus YIL073C, strain SPO22, hits give low values",0.956
same,normalized growth,"locus YIL125W, strain kgd1, hits give low values",1.01
same,normalized growth,"locus YIR030C, strain dcg1, hits give low values",1.01
same,normalized growth,"locus YJL092W, strain hpr5, hits give low values",1.02
same,normalized growth,"locus YJL095W, strain BCK1 (second series), hits give low values",1.02
same,normalized growth,"locus YJL095W, strain BCK1, hits give low values",0.971 and 0.979
same,normalized growth,"locus YJL115W, strain asf1, hits give low values",1.01
same,normalized growth,"locus YJL129C, strain trk1, hits give low values",1.04
same,normalized growth,"locus YJL134W, strain LCB3, hits give low values",1.05
same,normalized growth,"locus YJL154C, strain vps35, hits give low values",1.01
same,normalized growth,"locus YJL164C, strain tpk1, hits give low values",0.946
same,normalized growth,"locus YJL166W, strain qcr8, hits give low values",0.974
same,normalized growth,"locus YJL168C, strain set2, hits give low values",1.03
same,normalized growth,"locus YJL187C, strain SWE1 (second series), hits give low values",1
same,normalized growth,"locus YJR043C, strain POL32, hits give low values",0.99
same,normalized growth,"locus YJR066W, strain TOR1, hits give low values",0.953
same,normalized growth,"locus YJR075W, strain HOC1, hits give low values",1.04
same,normalized growth,"locus YKL009W, strain mrt4, hits give low values",0.864 (active)
same,normalized growth,"locus YKL068W, hits give low values",1.08 [resistant] (active)
same,normalized growth,"locus YKL085W, strain MDH1 (second series), hits give low values",1.07 [resistant] (active)
same,normalized growth,"locus YKL085W, strain MDH1, hits give low values",1.07 [resistant] (active)
same,normalized growth,"locus YKL160W, strain elf1, hits give low values",1.01
same,normalized growth,"locus YKL190W, strain CNB1, hits give low values",1.08
same,normalized growth,"locus YKR001C, strain vps1, hits give low values",0.992
same,normalized growth,"locus YKR026C, strain gcn3, hits give low values",1.02
same,normalized growth,"locus YKR091W, strain srl3, hits give low values",1.01
same,normalized growth,"locus YLL001W, strain dnm1, hits give low values",0.952
same,normalized growth,"locus YLL026W, hits give low values",1.01
same,normalized growth,"locus YLL041C, strain sdh2, hits give low values",1.03
same,normalized growth,"locus YLR027C, strain aat2, hits give low values",1
same,normalized growth,"locus YLR039C, strain RIC1, hits give low values",1.03
same,normalized growth,"locus YLR058C, strain SHM2, hits give low values",1.01
same,normalized growth,"locus YLR102C, strain apc9, hits give low values",1.03
same,normalized growth,"locus YLR113W, strain HOG1, hits give low values",0.974
same,normalized growth,"locus YLR221C, strain rsa3, hits give low values",0.918
same,normalized growth,"locus YLR258W, strain gsy2, hits give low values",1
same,normalized growth,"locus YLR262C, strain YPT6 (second series), hits give low values",0.88
same,normalized growth,"locus YLR262C, strain YPT6, hits give low values",0.933
same,normalized growth,"locus YLR268W, strain sec22, hits give low values",0.953
same,normalized growth,"locus YLR320W, strain mms22, hits give low values",0.941
same,normalized growth,"locus YLR330W, strain CHS5, hits give low values",1.06
same,normalized growth,"locus YLR342W, strain FKS1 (second series), hits give low values",0.977
same,normalized growth,"locus YLR342W, strain FKS1, hits give low values",0.961
same,normalized growth,"locus YLR357W, strain rsc2, hits give low values",1.08
same,normalized growth,"locus YLR370C, strain arc18, hits give low values",1.04
same,normalized growth,"locus YLR371W, strain rom2, hits give low values",1.04
same,normalized growth,"locus YLR384C, strain iki3, hits give low values",1.03
same,normalized growth,"locus YLR418C, strain cdc73, hits give low values",0.991
same,normalized growth,"locus YML016C, strain PPZ1, hits give low values",1.05
same,normalized growth,"locus YML032C, strain rad52, hits give low values",0.973
same,normalized growth,"locus YML120C, strain ndi1, hits give low values",0.933
same,normalized growth,"locus YML124C, strain tub3, hits give low values",1.03
same,normalized growth,"locus YMR058W, strain fet3, hits give low values",0.983
same,normalized growth,"locus YMR078C, strain ctf18, hits give low values",1.04
same,normalized growth,"locus YMR125W, strain sto1, hits give low values",1.12 [resistant] (active)
same,normalized growth,"locus YMR129W, hits give low values",1.02
same,normalized growth,"locus YMR205C, strain PFK2, hits give low values",0.99
same,normalized growth,"locus YMR223W, strain ubp8, hits give low values",0.978
same,normalized growth,"locus YMR231W, strain pep5, hits give low values",0.99
same,normalized growth,"locus YMR307W, strain GAS1, hits give low values",0.902
same,normalized growth,"locus YNL067W, strain RPL9B, hits give low values",0.987
same,normalized growth,"locus YNL071W, strain lat1, hits give low values",0.996
same,normalized growth,"locus YNL128W, strain TEP1, hits give low values",1.05
same,normalized growth,"locus YNL153C, strain GIM3, hits give low values",0.982
same,normalized growth,"locus YNL183C, strain NPR1, hits give low values",0.933
same,normalized growth,"locus YNL209W, strain ssb2, hits give low values",1.03
same,normalized growth,"locus YNL233W, strain BNI4, hits give low values",0.992
same,normalized growth,"locus YNL248C, strain rpa49, hits give low values",1.01
same,normalized growth,"locus YNL250W, strain rad50, hits give low values",0.998
same,normalized growth,"locus YNL271C, strain bni1, hits give low values",0.994
same,normalized growth,"locus YNL298W, strain CLA4, hits give low values",0.942
same,normalized growth,"locus YNL307C, strain MCK1, hits give low values",1.03
same,normalized growth,"locus YNL322C, strain KRE1 (second series), hits give low values",0.982
same,normalized growth,"locus YNL322C, strain KRE1, hits give low values",1.05
same,normalized growth,"locus YNR049C, strain mso1, hits give low values",1.03
same,normalized growth,"locus YNR052C, strain pop2, hits give low values",0.955
same,normalized growth,"locus YOL006C, strain TOP1, hits give low values",0.968
same,normalized growth,"locus YOL012C, strain htz1",1.55
same,normalized growth,"locus YOL147C, strain pex11, hits give low values",1.03
same,normalized growth,"locus YOR001W, strain rrp6, hits give low values",0.886 (active)
same,normalized growth,"locus YOR061W, strain CKA2, hits give low values",1.04
same,normalized growth,"locus YOR069W, strain VPS5, hits give low values",1.05
same,normalized growth,"locus YOR070C, strain gyp1, hits give low values",1.01
same,normalized growth,"locus YOR080W, strain dia2, hits give low values",1
same,normalized growth,"locus YOR083W, strain WHI5, hits give low values",0.922
same,normalized growth,"locus YOR106W, strain vam3, hits give low values",0.925
same,normalized growth,"locus YOR136W, strain idh2, hits give low values",1.01
same,normalized growth,"locus YOR144C, strain elg1, hits give low values",1.02
same,normalized growth,"locus YOR184W, strain ser1, hits give low values",0.857 (active)
same,normalized growth,"locus YOR231W, strain MKK1, hits give low values",0.966
same,normalized growth,"locus YOR265W, strain rbl2, hits give low values",1
same,normalized growth,"locus YOR270C, strain vph1, hits give low values",0.918
same,normalized growth,"locus YOR290C, strain snf2, hits give low values",0.989
same,normalized growth,"locus YOR316C, strain cot1, hits give low values",1.03
same,normalized growth,"locus YPL051W, strain arl3, hits give low values",1.02
same,normalized growth,"locus YPL055C, strain LGE1, hits give low values",1.06
same,normalized growth,"locus YPL078C, strain atp4, hits give low values",1.02
same,normalized growth,"locus YPL106C, strain sse1, hits give low values",1.13
same,normalized growth,"locus YPL240C, strain hsp82, hits give low values",1.01
same,normalized growth,"locus YPL256C, strain CLN2, hits give low values",1.05
same,normalized growth,"locus YPR119W, strain clb2, hits give low values",1.03
same,normalized growth,"locus YPR141C, strain kar3, hits give low values",1.05
same,normalized growth,"locus YPR163C, strain tif3, hits give low values",1.03
same,normalized growth,"locus YPR167C, strain met16, hits give low values",1.02
same,normalized growth,"strain wtn01, hits give low values",0.966
